Activity calls are given as the source filed them. The rule behind the calls is not given here.
Target: Estrogen receptor (Homo sapiens) (UniProt P03372)
Assay: ERalpha ligand binders by competition, primary screen, cell-based, Cos7 ERalpha-GFP, flow cytometry (AID 1211);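 note: 0% = DMSO vehicle wells and 100% = no E2-Alexa633 signal left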
Conditions: fluorescent ligand competition, at 10 µM, hits give high values

Sequence of Estrogen receptor (Homo sapiens) (P03372 whole entry, looked up): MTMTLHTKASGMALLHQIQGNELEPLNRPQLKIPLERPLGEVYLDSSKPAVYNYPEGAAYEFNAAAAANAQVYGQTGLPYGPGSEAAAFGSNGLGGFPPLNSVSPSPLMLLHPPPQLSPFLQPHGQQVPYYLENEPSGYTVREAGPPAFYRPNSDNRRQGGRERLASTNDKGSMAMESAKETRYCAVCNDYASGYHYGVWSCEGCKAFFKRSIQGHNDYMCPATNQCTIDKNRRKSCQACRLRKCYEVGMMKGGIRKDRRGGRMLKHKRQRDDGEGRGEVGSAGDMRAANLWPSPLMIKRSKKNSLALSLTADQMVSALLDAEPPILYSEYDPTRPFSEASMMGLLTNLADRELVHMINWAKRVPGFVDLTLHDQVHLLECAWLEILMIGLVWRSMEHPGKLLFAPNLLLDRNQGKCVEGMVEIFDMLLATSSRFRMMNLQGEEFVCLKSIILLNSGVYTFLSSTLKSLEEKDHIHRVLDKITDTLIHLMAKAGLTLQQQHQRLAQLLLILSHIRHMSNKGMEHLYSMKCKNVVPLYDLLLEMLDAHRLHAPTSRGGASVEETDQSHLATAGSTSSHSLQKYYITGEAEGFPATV

Inhibition of ligand binding, active:
COc1ccc(C(=O)N/N=C(\C)c2ccc3c(c2)C2C=CCC2C(c2ccccc2)N3)cc1 (configuration not stated) 73%
O=C(O)c1ccc2c(c1)[C@@H]1C=CC[C@@H]1[C@H](c1ccccn1)N2 81%

Inhibition of ligand binding, inactive:
O=c1cc(-c2ccccc2Cl)oc2c(Br)ccc(O)c12 27%
CCC1(CC)NC(=O)N(CC(=O)Nc2sc3c(c2C(N)=O)CCC3)C1=O 38%
COc1cc2c(cc1OC)CC(C)(C)N(Cc1ccco1)C2 0%
COc1cc(O)c2c(=O)c3c(OC)c(O)ccc3oc2c1 63%
O=c1c(C(c2ccc(O)cc2)c2c(O)nc3n(c2=O)CCS3)c(O)nc2n1CCS2 7%
CC1(C)CC(=O)C=C(NC2CC(C)(C)NC(C)(C)C2)C1 0%
CCCOc1cc2oc(=O)c3c(c2cc1CC)CCCC3 0%
COC(=O)c1ccc2c(c1)C1C=CCC1C(c1cccc([N+](=O)[O-])c1)N2 (configuration not stated) 10%
Cc1nc2ccccc2n1-c1cc(C(C)(C)C)c(O)c(C(C)(C)C)c1 9%
Cc1ccc(OCc2ccoc2C(=O)O)cc1C 0%
Cc1ccc(NC(=O)CSc2nnnn2-c2ccc3c(c2)OCO3)cc1C 33%
O=c1oc2cc(O)ccc2c2c1CCCC2 7%
Cc1sc2ncnc(NCc3ccco3)c2c1C 0%
COc1cc(C2CC(=O)Nc3c2ccc2ccccc32)cc(Cl)c1O (configuration not stated) 0%
COc1ccc2c(c1)C1OCCC1C(c1ccco1)N2 (configuration not stated) 46%
